According to PubChem BioAssay (NCI):
About 83,000 compounds went through this panel and 20% of them were active in at least one assay; those are over-represented in the sample as a whole.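 Note: values are percent growth. 100 is the growth of untreated cells, values between 100 and 0 indicate rising inhibition; between -100 and 0 indicates cell death.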 Calls of active or inactive are those of the source. Rule for the calls: active = growth percent below 10; inactive = the rest.

Key:
Experiment in all cases: NCI-60 one-dose screen, 48 h (100 = growth as untreated, 0 = no growth, -100 = all killed)
Conditions in all cases: 10 µM unless noted
T-47D breast = test system: T-47D breast
BT-549 breast = test system: BT-549 breast
MDA-MB-435 melanoma = test system: MDA-MB-435 melanoma
SW-620 colon = test system: SW-620 colon
MCF7 breast = test system: MCF7 breast
HCT-116 colon = test system: HCT-116 colon
HCC-2998 colon = test system: HCC-2998 colon
KM12 colon = test system: KM12 colon

Measured: growth

Cn1c2ccccc2c2c3c(c4c5ccccc5n(CCCCCC#N)c4c21)C(=O)N(O)C3=O
active: MCF7 breast 7.79% | HCT-116 colon -19.4%
inactive: T-47D breast 17.4% | BT-549 breast 18.5% | MDA-MB-435 melanoma 20.9% | SW-620 colon 14% | HCC-2998 colon 25.3% | KM12 colon 16.6%

COC1=CC(=O)C(OC)=C(OC)C1=O
inactive: T-47D breast 97% | BT-549 breast 101% | MDA-MB-435 melanoma 97.5% | SW-620 colon 101% | MCF7 breast 90.6% | HCT-116 colon 92.3% | HCC-2998 colon 117% | KM12 colon 110%

CC(C)(C)n1cc(-c2ccnc(NCCNS(=O)(=O)c3ccccc3)c2)c(-c2cccc(O)c2)n1
inactive: T-47D breast 24.3% | BT-549 breast 26.4% | MDA-MB-435 melanoma 68.3% | SW-620 colon 16.2% | MCF7 breast 36.5% | HCT-116 colon 47.2% | HCC-2998 colon 47.5% | KM12 colon 42.8%

NS(=O)(=O)c1ccc(Nc2nc3n[nH]c(Nc4ccccc4)c3c(=O)[nH]2)cc1
inactive: T-47D breast 87.3% | BT-549 breast 99.1% | MDA-MB-435 melanoma 103% | SW-620 colon 104% | MCF7 breast 98.5% | HCT-116 colon 112% | HCC-2998 colon 112% | KM12 colon 100%

Cc1cc(=O)oc2cc(Oc3nc(-c4cccs4)cn4c(-c5cccs5)cnc34)ccc12
inactive: T-47D breast 54.7% | BT-549 breast 25% | MDA-MB-435 melanoma 61.3% | SW-620 colon 56.7% | MCF7 breast 59.9% | HCT-116 colon 58.7% | HCC-2998 colon 78.1% | KM12 colon 59.6%

CCCCCCCCCCCCCCCCCCNC(=O)[C@H]1CSC(c2ccc(F)c(OC)c2)N1 (stereo partly drawn)
active: T-47D breast -72.3% | BT-549 breast -75.9% | MDA-MB-435 melanoma -92.7% | SW-620 colon -74.5% | MCF7 breast -71.7% | HCT-116 colon -85.5% | HCC-2998 colon -91.4% | KM12 colon -72.3%

c1c2c(cc3c1OCO3)Cc1cc3c(cc1Cc1cc4c(cc1C2)OCO4)OCO3
inactive: T-47D breast 108% | BT-549 breast 113% | MDA-MB-435 melanoma 105% | SW-620 colon 109% | MCF7 breast 90.8% | HCT-116 colon 115% | HCC-2998 colon 112% | KM12 colon 126%

CC[C@@H](C)OC(=O)c1nn(C(C)=O)c2ccccc12
inactive: T-47D breast 103% | BT-549 breast 105% | MDA-MB-435 melanoma 103% | SW-620 colon 107% | MCF7 breast 83.6% | HCT-116 colon 104% | HCC-2998 colon 96.4% | KM12 colon 103%

c1ccc(-c2nc(N3CCOCC3)c3c4c(sc3n2)CCCCC4)nc1
active: T-47D breast 8.3%
inactive: BT-549 breast 62.8% | MDA-MB-435 melanoma 71% | SW-620 colon 88.6% | MCF7 breast 23.7% | HCT-116 colon 74.3% | HCC-2998 colon 83% | KM12 colon 64.7%

O=C1C(Cl)=C(Cl)C(=O)c2c1nc1n2CCCC1
inactive: T-47D breast 48.3% | BT-549 breast 95.5% | MDA-MB-435 melanoma 115% | SW-620 colon 81.6% | MCF7 breast 70% | HCT-116 colon 84.1% | HCC-2998 colon 52.5% | KM12 colon 80.5%

CC/C=C\C[C@H](F)C/C=C1/C(=O)C=C[C@@H]1C/C=C\CCCC(=O)O
inactive: T-47D breast 71.9% | BT-549 breast 68.8% | MDA-MB-435 melanoma 21.6% | SW-620 colon 30.9% | MCF7 breast 22.6% | HCC-2998 colon 81.9% | KM12 colon 22.3%
active: HCT-116 colon -15.7%

O=C(/C=C\c1ccc2ccccc2n1)c1cc(Cl)ccc1O
inactive: T-47D breast 28.3% | BT-549 breast 71.5% | MDA-MB-435 melanoma 51.8% | SW-620 colon 29% | MCF7 breast 27.9% | HCT-116 colon 48.6% | HCC-2998 colon 84.4% | KM12 colon 74.2%

COc1cc2cc(COc3nccc(-c4ccc(Cl)cc4)n3)c(=O)[nH]c2cc1OC
inactive: T-47D breast 85.5% | BT-549 breast 86.4% | MDA-MB-435 melanoma 65.6% | SW-620 colon 36.5% | MCF7 breast 46.3% | HCT-116 colon 53.4% | HCC-2998 colon 11.7% | KM12 colon 76.2%

CCN(CC)Cc1cc(Nc2c3ccccc3nc3cc(Cl)ccc23)ccc1O
active: T-47D breast -68.2% | BT-549 breast -58% | MDA-MB-435 melanoma -92.7% | SW-620 colon -41% | MCF7 breast -60.7% | HCT-116 colon -43% | HCC-2998 colon -100% | KM12 colon -30%

COc1cccc(-c2nc3sccn3c2-c2ccnc(NCCCNS(=O)(=O)c3ccc(Cl)cc3)c2)c1
inactive: BT-549 breast 34.4% | MDA-MB-435 melanoma 38.4% | SW-620 colon 58.3% | MCF7 breast 34.6% | HCT-116 colon 44% | HCC-2998 colon 66.5% | KM12 colon 43.5%
active: T-47D breast 2.4%

COc1ccc(/C=C2\N=C3SC=C(N)N3C2=O)cc1
inactive: BT-549 breast 11.8% | SW-620 colon 21.9% | MCF7 breast 13.4% | HCC-2998 colon 40.9% | KM12 colon 46.9%
active: T-47D breast 9.75% | MDA-MB-435 melanoma 9.59% | HCT-116 colon -6.91%

O=c1cc(-c2ccccc2)[nH]c2ccccc12
active: BT-549 breast -12.2% | MDA-MB-435 melanoma -16.8%
inactive: T-47D breast 47.9% | SW-620 colon 29.8% | MCF7 breast 15.6% | HCT-116 colon 25.1% | HCC-2998 colon 18.5% | KM12 colon 12.7%

CC(=O)/C(=C/c1cccc(Cl)c1)C(=O)c1ccccc1
inactive: T-47D breast 63.6% | BT-549 breast 72.6% | MDA-MB-435 melanoma 72.7% | SW-620 colon 71.3% | MCF7 breast 34% | HCT-116 colon 41.7% | HCC-2998 colon 99.9% | KM12 colon 54.8%

CC(C)CC(CC1=CCC2CC1C2(C)C)C1=C(O)C(C)(C)C(=O)C(C)(C)C1=O (stereo not drawn)
active: T-47D breast 4.63% | BT-549 breast -6.03% | MCF7 breast 7.94% | HCT-116 colon 6.3% | KM12 colon 9.6%
inactive: MDA-MB-435 melanoma 11% | SW-620 colon 14.2% | HCC-2998 colon 17.6%

COc1ccc(-c2cc(/C=C3\C(=O)Nc4ccc(Cl)cc43)[nH]n2)cc1
inactive: T-47D breast 47.4% | BT-549 breast 55.4% | SW-620 colon 26.9% | MCF7 breast 17% | HCT-116 colon 26.8% | HCC-2998 colon 94.3% | KM12 colon 43.8%
active: MDA-MB-435 melanoma -27.4%

Cc1ccc(S(=O)(=O)n2cc(-c3csc(-c4cn(C)c5ncccc45)n3)c3ccccc32)cc1
inactive: T-47D breast 24.4% | BT-549 breast 66.9% | SW-620 colon 40% | MCF7 breast 19.8% | HCT-116 colon 36% | HCC-2998 colon 88.4% | KM12 colon 29.3%
active: MDA-MB-435 melanoma 3.65%

COc1cc(-c2cc(-c3nc4ccc(Cl)cc4[nH]3)[nH]n2)cc(OC)c1OC
active: T-47D breast 0.183%
inactive: BT-549 breast 22.4% | MDA-MB-435 melanoma 39.5% | SW-620 colon 78.7% | MCF7 breast 47% | HCT-116 colon 49.4% | HCC-2998 colon 89% | KM12 colon 47%

Nc1cccc(-c2nc3sccn3c2-c2ccnc(NCCCNS(=O)(=O)c3ccc(C(F)(F)F)cc3)n2)c1
inactive: SW-620 colon 12.7% | HCC-2998 colon 18.1%
active: T-47D breast -16.9% | BT-549 breast 0.811% | MDA-MB-435 melanoma -14.8% | MCF7 breast 2.11% | HCT-116 colon 3.07% | KM12 colon 1.52%

O=C(CN1CCN(c2cc3c(cc2F)c(=O)c(C(=O)O)cn3C2CC2)CC1)Nc1nc(-c2ccccc2)cs1
inactive: T-47D breast 72.8% | BT-549 breast 73.7% | MDA-MB-435 melanoma 86.6% | SW-620 colon 91.7% | MCF7 breast 86.8% | HCT-116 colon 81.2% | HCC-2998 colon 92.6% | KM12 colon 89.6%

COc1ccc(S(=O)(=O)NCCNc2nccc(-c3c(-c4cccc(N)c4)nc4sccn34)n2)cc1
inactive: T-47D breast 75.9% | BT-549 breast 82.8% | MDA-MB-435 melanoma 103% | SW-620 colon 113% | MCF7 breast 90.8% | HCT-116 colon 98% | HCC-2998 colon 122% | KM12 colon 64.6%

S=c1[nH]nc(CSc2ncnc3c2c(-c2ccccc2)cn3-c2ccc(Cl)cc2)o1
inactive: T-47D breast 90.6% | BT-549 breast 107% | MDA-MB-435 melanoma 104% | SW-620 colon 95.2% | MCF7 breast 93.7% | HCT-116 colon 93.8% | HCC-2998 colon 104% | KM12 colon 98.7%

OCCNCCNc1c2ccccc2nc2ccccc12
inactive: T-47D breast 39.6% | BT-549 breast 103% | MDA-MB-435 melanoma 89.4% | SW-620 colon 59.5% | MCF7 breast 23.4% | HCT-116 colon 37.7% | HCC-2998 colon 52.6% | KM12 colon 55.6%

Cc1ccc2c(c1)n([O-])c1cc(Cl)ccc1[n+]2=O
inactive: T-47D breast 93.9% | BT-549 breast 108% | MDA-MB-435 melanoma 96.8% | SW-620 colon 119% | MCF7 breast 108% | HCT-116 colon 84.2% | HCC-2998 colon 120% | KM12 colon 105%

CCC(c1ccc(O)cc1)C(CC)c1ccc(O)c(F)c1 (stereo not drawn)
inactive: T-47D breast 65.8% | BT-549 breast 92.9% | MDA-MB-435 melanoma 75.1% | SW-620 colon 93.7% | MCF7 breast 103% | HCT-116 colon 59% | HCC-2998 colon 96.4% | KM12 colon 82.6%

CCCCCCCCCCCCN1CCCC(C)C1 (stereo not drawn)
inactive: T-47D breast 74.6% | BT-549 breast 78.1% | MDA-MB-435 melanoma 95.9% | SW-620 colon 87.7% | MCF7 breast 68.6% | HCT-116 colon 60.7% | HCC-2998 colon 86.9% | KM12 colon 60.7%

COc1ccc(S(=O)(=O)NCCCNc2nccc(-c3c(-c4cccc(N)c4)nc4sccn34)n2)cc1
inactive: T-47D breast 63% | BT-549 breast 102% | MDA-MB-435 melanoma 70.2% | SW-620 colon 138% | MCF7 breast 69.3% | HCT-116 colon 99.2% | HCC-2998 colon 144% | KM12 colon 39.4%
